ELG1 genotox – induces genotoxicity in HEK293T cells with luciferase-tagged ELG1. Potency, µM (series often up to 46 µM), for the others: at the highest dose activity change, positive = activation, usual class: activators. AID 504466. 330,000 tested, 1.3% active. HEK293T ELG1-luciferase reporter, luminescence, 16 h; note: % of control where 0% means no effect; nearly all actives have a fitted effect of over 60% in size
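Genotoxicity was scored as increased ELG1-luciferase reporter signal, measured by ONE-Glo luminescence (30 min, room temperature). Compound or vehicle exposure of the HEK293T reporter cells lasted 16 hr at 37°C.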
KinaseGlo FLuc – Kinase-Glo luciferase inhibition (counter-screen). AID 1379. 200,000 tested, 0.28% active. Q27757. Kinase-Glo luciferase, ATP luminescence, 8 min. Potency, µM (highest dose often 38.3 µM), without a hit: at the highest dose activity change, negative = inhibition, hits mostly inhibitors; note: % is set by controls: 0 for no effect and ±100 for the full control effect; nearly all actives have a fitted effect of over 60% in size
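Compounds were added to a substrate mix at pH 7.2 (50 mM imidazole, 10 uM ATP, within the enzyme's linear range), followed by Kinase-Glo detection reagent; luminescence was measured after 8 minutes at ambient temperature.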
SMN2 splice enh – increases expression of the SMN2 splice variant. HEK293 SMN2-luciferase splicing reporter, luminescence, 30-36 h. Potency, µM (doses to about 46.1 µM), for the others: top-dose activity change, positive = activation, usual class: activators. 210,000 tested, 2.8% active; note: % of control where 0% means no effect; nearly all actives have a fitted effect of over 55% in size
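HEK293 cells carry an SMN2 […]–luciferase reporter in which exon 7 inclusion puts luciferase in frame. Cells were plated 10-12 h before compound addition, then incubated 30-36 h at 37C. ONE-Glo luminescence was read; sodium butyrate at 4.5 mM final served as control.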
Rab9 prom act – activators of Rab9 promoter; Huh7 Rab9 promoter-luciferase reporter, luminescence, 24 h; 320,000 tested, 2.8% active; Potency, µM (highest dose often 9.22 µM), for the others: top-dose activation, negative = inhibition, usual class: activators; note: % of control where 0% means no effect; nearly all actives have a fitted effect of over 60% in size
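Huh7 reporter line, Rab9 promoter upstream of luciferase. Compound exposure 24 h at 37 °C in reduced-serum medium with 10% FBS. Read-out: luminescence.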
FLuc counter – inhibits or activates purified firefly luciferase, miR-21 counter-screen; P08659; purified FLuc, Km substrates, luminescence inhibition; Potency, µM (top dose mostly 57.5 µM), for inactives: top-dose activity change, negative = inhibition, actives largely listed as inhibitors; 360,000 tested, 6.9% active;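 note: plate controls were vehicle for no effect and reference inhibitor for full effect; nearly all actives have a fitted effect of over 55% in size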
Target sequence (P08659 whole entry, looked up): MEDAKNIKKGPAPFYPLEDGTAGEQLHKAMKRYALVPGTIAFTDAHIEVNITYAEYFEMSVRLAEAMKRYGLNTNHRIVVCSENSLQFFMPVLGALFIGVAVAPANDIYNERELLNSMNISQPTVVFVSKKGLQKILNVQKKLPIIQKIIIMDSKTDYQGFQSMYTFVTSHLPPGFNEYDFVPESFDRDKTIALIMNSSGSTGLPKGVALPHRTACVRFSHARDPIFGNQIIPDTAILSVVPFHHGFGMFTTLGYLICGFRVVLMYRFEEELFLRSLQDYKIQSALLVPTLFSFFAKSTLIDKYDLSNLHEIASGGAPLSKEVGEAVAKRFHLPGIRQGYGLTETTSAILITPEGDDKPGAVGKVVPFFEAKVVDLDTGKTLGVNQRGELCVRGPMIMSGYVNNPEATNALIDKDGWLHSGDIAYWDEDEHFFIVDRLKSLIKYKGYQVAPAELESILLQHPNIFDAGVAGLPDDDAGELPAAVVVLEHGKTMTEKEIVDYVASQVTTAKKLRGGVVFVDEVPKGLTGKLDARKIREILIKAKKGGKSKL
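Purified P. pyralis luciferase (10nM final) with 10uM D-luciferin and 10uM ATP (Km levels) in 50mM Tris acetate pH 7.5, 10mM Mg acetate, 0.01% Tween-20, 0.05% BSA; qHTS 6-point titration, ~60 µM downward; luminescence read.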
NPC1 prom act – activators of NPC1 promoter; Huh7 NPC1 promoter luciferase reporter, 24 h; Potency, µM (top dose mostly 9.22 µM), inactives show at the top dose activation, hits mostly activators; 320,000 tested, 2.4% active; AID 485313; note: % of control where 0% means no effect; nearly all actives have a fitted effect of over 60% in size
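In 1536-well qHTS, Huh7 cells harboring an NPC1 promoter–luciferase construct received compound for 24 h; activation was quantified by luminescence following luciferase reagent addition.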
Numbers without * were called inactive; u = inconclusive; x = not tested or not shown; [ ] = another dose, or the depositor's remark. Sampled rows, rich in hits. Any-hit rate of the full collection: about 7.3%. Calls come from the whole dose curve; as a rule, active = well fitted curve in the direction sought with a large enough effect; inconclusive = small, poorly fitted or top-dose-only effect, or another doubt; inactive = no such curve, though single readings can be large; an effect the other way counts as inactive or inconclusive. Potency is the fitted concentration of half-maximal effect.

SMILES | ELG1 genotox | KinaseGlo FLuc | SMN2 splice enh | Rab9 prom act | FLuc counter | NPC1 prom act
CCN1C(=O)/C(=C/c2ccc(N3CCCC3)cc2)NC1=S | -3% | 0% | -18% | 0% | 19µM* | -3%
O=C(NNC(=O)c1ccccc1Br)c1ccncc1 | 5% | x | x | 6% | -5% | -2%
COc1ccc(N2CCN(C(=O)c3ccc(-c4nc5ccccc5s4)o3)CC2)cc1 | 2% | x | x | 18% | 9.5µM* | 2%
O=C(c1cc(-c2ccccc2)nc2ccccc12)N1N=C(C(F)F)CC1(O)C(F)F (stereo not given) | 0% | -6% | -1% | -9% | 0% | 24%
COc1cc(/C=N/Nc2nc(-c3ccc(S(=O)(=O)N(C)C)cc3)cs2)ccc1O | -25% | x | x | -9% | 3.4µM* | -10%
CC1CCN(c2ccc(-c3cccc(NS(=O)(=O)c4cccs4)c3)nn2)CC1 | x | x | x | x | 0.48µM* | x
CC(=O)Nc1ccc(S(=O)(=O)NNC(=O)c2ccc(C)cc2)cc1 | 0% | 17% | -14% | -1% | -3% | 0%
COc1ccccc1C(=O)Nc1ccc(OCC(=O)N2CC(C)OC(C)C2)cc1 (stereo not given) | 9% | x | x | -5% | 5.4µM* | 0%
CCOC(=O)CN1C(=O)N[C@@H](c2ccc(Br)cc2)C(C(=O)OC)=C1C | 4% | -1%[7.66 µM] | -3%[9.22 µM] | -2% | 1% | 0%
CC(C)(C)C(=O)Nc1cccc(-c2cn3cccnc3n2)c1 | x | x | x | x | -3% | x
c1ccc(-c2nccc(-c3ccc4c(c3)OCO4)n2)cc1 | u | -3% | u | u | 19µM* | u
O=C(N/N=C\c1cccnc1)c1ccc(Br)s1 | 10% | x | x | 18% | 9.5µM* | 22%
Cn1c(/C(C#N)=C/c2ccc(O)cc2)nc2ccccc21 | u | x | x | u | 12µM* | u
CC(=O)Nc1ccc(S(=O)(=O)NCc2csc(-c3cccnc3)n2)cc1 | -2% | 0% | -9% | -5% | 3% | -3%
COC(CNC(=O)c1cccc(-n2c(=S)[nH]c3cc(Cl)ccc3c2=O)c1)OC | 0% | 0% | 11% | -40% | -19% | 1%
O=C(Nc1ccc2c(c1)CCCN2C(=O)c1ccccc1)c1ccccc1 | -6% | x | x | u | 13µM* | 26%
Cc1ccccc1C(=O)n1nc(-c2ccco2)nc1NCc1cccs1 | x | x | 2% | x | -7% | x
c1cc2cc(-c3c(-c4ccc5c(c4)OCO5)noc3-c3ccsc3)ccc2[nH]1 | 15% | x | x | u | 11µM* | u
O=C(CSc1nnnn1C1CCCC1)N1CCCc2ccccc21 | 7% | 0% | 30% | 8% | -17% | 7%
O=C(NCCc1ccc(Cl)cc1)c1ccc(CNc2c(N3CCOCC3)c(=O)c2=O)cc1 | 0% | x | x | 2% | -10% | -4%
C=CCc1cccc(/C=N/NC(=O)c2ccccc2Br)c1O | u | x | x | -3% | u | -4%
C(=N\n1cnc2ccccc21)/c1cccnc1 | 17% | -3% | -41% | 16% | u | 10%
Cc1nc(NC(=O)CCl)sc1C(=O)N(C)C | -8% | -5% | x | -13% | 0% | -8%
Cc1cc(C(=O)N2CCCC(CCC(=O)N3CCN(c4ccccn4)CC3)C2)c(C)o1 (stereo not given) | -5% | x | x | 0% | -2% | -2%
O=C(OCC(=O)c1cccc2ccccc12)c1ccc(CO)cc1 | 17% | x | x | 22% | 12µM* | u
SMILES | ELG1 genotox | KinaseGlo FLuc | SMN2 splice enh | Rab9 prom act | FLuc counter | NPC1 prom act
O=C(Nc1ccccc1)N(O)c1ccc(Cl)cc1 | u | -5% | u | 3.5µM* | 12µM* | u
O=C(CCCOc1ccc(Cl)cc1Cl)N/N=C/c1ccco1 | 1% | 5% | -15% | 0% | u | 0%
CCn1c(=NC(=O)c2ccco2)sc2cccc(F)c21 | 15µM* | 3% | 16µM* | 10% | 17µM* | 5%
O=C(N/N=C\c1c[nH]c2ccccc12)c1ccc(O)cc1 | 12% | x | x | 17% | 15µM* | 22%
COc1ccc(Cl)cc1-c1nc(-c2ccc(Br)o2)no1 | 4% | -2% | u | u | 3% | u
C=CCNC(=O)CN1C(=O)c2cccc3cccc1c23 | 1% | x | x | 9% | 3% | -3%
Cc1ccccc1OCC(=O)N/N=C/c1cn(Cc2ccccc2)c2ccccc12 | 1% | -1% | -17% | 0% | -1% | 0%
COc1ccc(-c2cc3ccccc3oc2=O)cc1NC(=O)c1cccnc1 | -4% | 3% | -5% | 7% | 11µM* | -6%
CC(C)(C)n1cnc2cc(NC(=O)c3ccc(Cl)cc3)ccc21 | 2.9µM* | x | x | 0.5µM* | 4.8µM* | 0.56µM*
Oc1ccc(N=Nc2n[nH]c(-c3ccc(Br)cc3)n2)cc1 | 6% | 1% | 16µM* | -9% | 7.6µM* | 12%
CC(C)(C)C(=O)Nc1ccc(-c2cc3cc(Cl)ccc3o2)cc1 | u | x | x | 0.32µM* | 0.19µM* | u
COc1cccc(/C=N/Nc2nc(N3CCCC3)nc(N3CCCC3)n2)c1O | -10% | 3% | -6% | -1% | u | -2%
O=C(Nc1ccc(F)cc1)Nc1ccc(N2CCOCC2)c2nonc12 | u | -11% | u | 2.2µM* | u | u
O=C(O)COc1ccc(C(=O)Cc2ccc3c(c2)OCCCO3)c(O)c1 | -3% | -4% | -22% | -3% | 27µM* | -3%
O=C(Cn1nnc(-c2cccs2)n1)NCc1cccs1 | 0% | -2% | 4% | 13% | -4% | -3%
CCCNC(=O)c1oc2ccc3c(c2c1C)C(=O)CC(C)(C)O3 | u | -7% | 13µM* | 1.8µM* | 2.4µM* | 1.8µM*
COc1ccc(NC(=O)c2cc3c(COC(C)=O)cnc(C)c3oc2=Nc2cccc(C(=O)O)c2)c(OC)c1 | 0% | x | x | -4% | 0% | -5%
Fc1ccc(Nc2nc(-c3cccnc3)cs2)cc1 | u | 3% | 13µM* | u | 3µM* | 8%
O=C(O)c1ccc(N/N=C/c2ccncc2)cc1 | 17% | x | x | u | 8.5µM* | u
COc1ccc(-c2cc(=Nc3ccc(C)cc3)c3ccccc3o2)cc1 | -9% | 3% | -20% | -33% | 0% | -7%
CCn1c(SC)nc2cc(S(=O)(=O)N3CCCCC3)ccc21 | -2% | x | x | 7% | -10% | 0%
O=C(O)c1cc(Br)ccc1NN=C1CCCCC1 | 4% | 1% | -10% | -1% | u | 0%
Cn1c(CC2C(=O)Nc3ccc(Br)cc32)nc2ccccc2c1=O (stereo not given) | -18% | -1% | -19% | -4% | 4% | 1%
CN1CCN(C(=O)/C=C/c2ccc(Cl)c(Cl)c2)CC1 | 16% | x | x | 21% | 1% | 21%
